# The campaign covered roughly 190,000 compounds. About 3,500 (1.8%) were called active. Many of the other results were omitted from the sample, so actives are more common in it than they were. Unmarked numbers belong to inactive results.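 The calls were made as follows: active = inhibition above a set limit, 3 SD over mean compound inhibition (cut at about 8.4% in these data); inactive = the rest.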
# Experiment: RAM signaling blockers in budding yeast – dse1pr::URA3 reporter, 5-FOA selection, primary screen (AID 868);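 also: 0% = DMSO-only wells with no growth and 100% = 10 µM 1-NA-PP1 full growth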
# Settings: S. cerevisiae dse1pr::URA3 reporter, 5-FOA growth OD615, 2 d; at 50 µM; stronger effect = higher value; analog-sensitive cbk1-as2 kinase mutant strain
row,SMILES,inhibition
1,O=C(CSc1nc(O)c(Cc2ccccc2)c(=O)[nH]1)Nc1nc2c(s1)CCCC2,2.38%
2,Cc1c(NC(=S)Nc2ccccc2)c(=O)n(-c2ccccc2)n1C,2.71%
3,COC(=O)c1ccc(C2C(Oc3ccccc3C)C(=O)N2CCc2ccc(OC)c(OC)c2)cc1 (configuration not stated),12.4% (active)
4,Cc1ccc(SCC(=O)Nc2ccc3c(c2)OCCO3)cc1,0.6%
5,O=C(CC(=O)N/N=C\c1ccc(F)cc1)NCCc1ccccc1,0.75%
6,Cc1c(CN2CCCCC2)c(O)n(CCO)c(=O)c1C#N,1.68%
7,CCOC(=O)/C(C#N)=C/c1ccc(N2CCCCC2)cc1,1.57%
8,COc1ccc(S(=O)(=O)N(C)CC(=O)Nc2ccc3c(c2)OCCO3)cc1OC,9.23% (active)
9,NC1=NC2(CCCCC2)N(c2ccc(F)cc2F)C(N)=N1,0.5%
10,Cc1ccc(N=Cc2c(O)cc(C)oc2=O)c(C)c1,0.38%
11,COc1ccc(-c2nn(-c3ccccc3)cc2/C=C\C(=O)Nc2ccc(C(=O)O)cc2)cc1,9.89% (active)
12,CC(=O)Nc1ccc(Nc2nc3c(S(=O)(=O)c4ccc(C)c(C)c4)nnn3c3ccccc23)cc1,7.93%
13,Cc1ccc(NC(=O)CN2CCCCC2)c2c1CC(C)(C)O2,0.63%
14,Cc1ccc2[nH]c(=O)c(CN(CC3COCCO3)C(=O)Nc3ccccc3C)cc2c1 (configuration not stated),0.63%
15,Cc1cc(C)n2nc(SCC(N)=O)nc2n1,-0.25%
16,CC(=O)c1cccc(-n2nnnc2SCC(=O)NNC(=O)C2CCCCC2)c1,3.03%
17,COc1cc2ccccc2cc1C(=O)Nc1ccc(S(=O)(=O)Nc2cc(C)on2)cc1,9.69% (active)
18,O=c1[nH]c(N2CCN(Cc3ccc4c(c3)OCO4)CC2)nc2c1CCCC2,0.84%
19,C(=N\N1CCN(c2ccccn2)CC1)/C1=C(N2CCOCC2)C(=C/c2ccccc2)/CC1,-0.25%
20,COC(=O)C1=C(C(=O)OC)C(c2cc([N+](=O)[O-])ccc2O)c2sc(=O)[nH]c2S1 (configuration not stated),-0.84%
21,CCOC(=O)CSC1=C(C#N)C(c2ccco2)C(C(=O)OCc2ccccc2)=C(C)N1 (configuration not stated),17.6% (active)

row,SMILES,inhibition
1,C=C(C)CNC(=S)N/N=C/c1ccccc1OCC(=O)O,0%
2,CN(C)/C=C/C(=O)c1cnc2sccn2c1=O,3.34%
3,O=C(CN1CCN(S(=O)(=O)c2ccc(Br)cc2)CC1)Nc1ccccc1C(=O)c1ccccc1,3.25%
4,NS(=O)(=O)c1cccc(NC(=O)COC(=O)/C=C/c2ccco2)c1,0.38%
5,Nc1nc(SCc2ccc([N+](=O)[O-])cc2)c2ncn(C3OC(CO)C(O)C3O)c2n1 (configuration not stated),1.26%
6,CC(=O)NC1C(Oc2ccc(C)cc2)OC2COC(c3ccco3)OC2C1O (configuration not stated),0.78%
7,Cc1ccc(S(=O)(=O)c2c(N)n(C)c3nc4ccccc4nc23)cc1,12.3% (active)
8,COc1ccc(S(=O)(=O)NC(C)C(=O)Nc2cccc([N+](=O)[O-])c2)cc1 (configuration not stated),0.38%
9,COc1ccc(NC(=O)COC(=O)c2ccc(NS(=O)(=O)/C=C/c3ccccc3)cc2)cc1,4.45%
10,O=C(Nc1nc(-c2cccnc2)cs1)c1ccccc1F,-0.37%
11,CC(=O)N1CCN(c2cccc(C)c2C)CC1,2.09%
12,Cc1ccccc1CSCCNC(=O)c1ccc(N(C)S(=O)(=O)c2ccccc2)cc1,14.2% (active)
13,N#Cc1ccc(-c2ccc(Cl)cc2)nc1Oc1ccc(F)cc1,3.94%
14,COc1ccc(C2C(C(C)=O)=C(O)C(=O)N2CCc2c[nH]c3ccccc23)cc1 (configuration not stated),3.37%
15,C/C(=C\c1ccco1)C1Nc2cccc3cccc(c23)N1,8.69% (active)
16,O=C(O)c1cnn2c(C(F)(F)F)cc(-c3ccccc3)nc12,0.53%
17,O=C(Cc1cccs1)N/N=C/c1ccc(OCc2ccccc2)cc1,10.5% (active)
18,CCOC(=O)N1CCN(C(=O)c2cc3c(-c4ccc(Cl)cc4)nn(C)c3s2)CC1,-0.35%
19,Cc1cc(C)n(Cc2cnc(N3CCOCC3)s2)n1,0.36%
20,N#C/C(=C1\CCCN1)c1nc(-c2ccccc2)cs1,3.76%
21,O=C(CN1CCOCC1)Nc1c(Cl)cc(Cl)cc1Cl,-0.37%

row,SMILES,inhibition
1,CCCn1c(=O)c2c(C(F)(F)F)cc(-c3cccs3)nc2n(CCC)c1=O,2.68%
2,COC(=O)CCCCCN1C(=O)NC(c2ccc(-c3ccccc3)cc2)C(C(=O)OCc2ccccc2)=C1C (configuration not stated),15.8% (active)
3,N#C/C(=C\c1ccccc1C(F)(F)F)C(=O)Nc1ccccc1F,1.21%
4,CCOc1cc(/C=C2/C(=N)N3OC(C)=CC3=NC2=O)ccc1OC,4.09%
5,CC1CCCCC1NC(=O)CN1CCC(O)(c2ccc3c(c2)OCO3)CC1 (configuration not stated),0.68%
6,C=CCn1c(-c2ccc(Cl)cc2)ccc(C#N)c1=O,10.6% (active)
7,Clc1ccc2nc(CSc3ccccc3)cn2c1,0.13%
8,COC(=O)c1ccc(C(=O)OC)c(NC(=S)N2CCN(c3cc(Cl)ccc3C)CC2)c1,3.51%
9,OCCC1CN(Cc2ccccc2-c2ccco2)CCN1Cc1ccsc1 (configuration not stated),0.13%
10,CCn1c(=O)cc(O)c2ccccc21,-0.4%
11,CCOc1ccc(Cn2c(SCCCCC#N)nc3c2c(=O)n(C)c(=O)n3C)cc1OCC,1.06%
12,COC(=O)N/N=C/c1ccc(-c2ccc(Cl)c(Cl)c2)o1,1.74%
13,C/C(=N\NC(=O)NC1CCCCC1)c1ccc(OC(F)F)cc1OC(F)F,0.62%
14,O=C(NCc1ccc(Cl)cc1)NCc1ccc(Cl)cc1,2.41%
15,Cc1ccc(C(=O)c2c(NC(=O)c3ccncc3)sc3c2CCCC3)cc1,1.55%
16,CCOCCCNC(=O)C(NC(=O)c1ccccc1O)c1ccccc1 (configuration not stated),0%
17,C=CCN(c1ccc(C(=O)Nc2cc(C)cc(C)c2)cc1)S(C)(=O)=O,1.58%
18,COC(=O)c1ccc(CN2CCC(CO)(Cc3ccc(OC)cc3)CC2)cc1,1.4%
19,NC(=O)CCC(NS(=O)(=O)c1ccc(Cl)cc1)C(=O)NCc1ccccc1Cl (configuration not stated),2.16%
20,CC(=O)Nc1ccn(Cc2c(F)cccc2Cl)n1,0.11%
